Screening results deposited in PubChem BioAssay by National Center for Advancing Translational Sciences (NCATS).
Sm TGR block: S. mansoni TGR enzyme inhibition | purified TGR, DTNB reduction, TNB absorbance 405 nm | Potency, µM (highest dose often 114 µM), for inactives: at the highest dose activity change, negative = inhibition, hits mostly inhibitors | Q962Y6 | 360,000 tested, 3% active; note: potency is the fitted concentration of half-maximal effect; % is set by controls: 0 for no effect and ±100 for the full control effect; nearly all actives have a fitted effect of over 60% in size
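Kinetic colorimetric format: TGR-catalysed, NADPH-driven DTNB reduction monitored via TNB absorbance. Enzyme dispensed at 20 nM; compound exposure 15 min at room temperature before reaction start.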
Tb PYK inh: inhibitors of Trypanosoma brucei pyruvate kinase | Potency, µM (highest dose often 76.8 µM), without a hit: at the top dose activity, negative = inhibition, most hits filed as inhibitors | 410,000 tested, 0.12% active | TbPYK enzyme, Kinase-Glo Plus ATP luminescence, 45 min | Q57TT1; note: potency is the fitted concentration of half-maximal effect; % is set by controls: 0 for no effect and ±100 for the full control effect; nearly all actives have a fitted effect of over 50% in size
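ADP (130 uM final) triggers the TbPYK reaction after compound addition; incubation is 45 min at room temperature. Kinase-Glo Plus is then added and luminescence imaged. Normalized data are fitted to concentration-effect curves.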
FBPA Giardia inh: blocks Giardia fructose-bisphosphate aldolase activity | A8B2U2 | purified Giardia FBPA | Potency, µM (series often up to 59.6 µM), without a hit: top-dose activity, negative = inhibition, actives largely listed as inhibitors | 290,000 tested, 0.71% active; note: potency is the fitted concentration of half-maximal effect; % is set by controls: 0 for no effect and ±100 for the full control effect; nearly all actives have a fitted effect of over 55% in size
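40 nM FBPA preincubated 10 min at RT with compound (up to 57.5 uM final), then substrate plus GAPDH/TPI/NAD/arsenate coupling and diaphorase/resazurin added. Fluorescence read after 20 min at RT, 525/598 nm.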
LmPK inh: inhibitors of Leishmania mexicana pyruvate kinase; purified LmPK, Kinase-Glo ATP luminescence, 1 h; 290,000 tested, 0.37% active; Potency, µM (doses to about 57.5 µM), for inactives: top-dose activity change, negative = inhibition, most hits filed as inhibitors; Q27686; AID 1721; note: potency is the fitted concentration of half-maximal effect; % is set by controls: 0 for no effect and ±100 for the full control effect
Target sequence (Q27686 whole entry, looked up): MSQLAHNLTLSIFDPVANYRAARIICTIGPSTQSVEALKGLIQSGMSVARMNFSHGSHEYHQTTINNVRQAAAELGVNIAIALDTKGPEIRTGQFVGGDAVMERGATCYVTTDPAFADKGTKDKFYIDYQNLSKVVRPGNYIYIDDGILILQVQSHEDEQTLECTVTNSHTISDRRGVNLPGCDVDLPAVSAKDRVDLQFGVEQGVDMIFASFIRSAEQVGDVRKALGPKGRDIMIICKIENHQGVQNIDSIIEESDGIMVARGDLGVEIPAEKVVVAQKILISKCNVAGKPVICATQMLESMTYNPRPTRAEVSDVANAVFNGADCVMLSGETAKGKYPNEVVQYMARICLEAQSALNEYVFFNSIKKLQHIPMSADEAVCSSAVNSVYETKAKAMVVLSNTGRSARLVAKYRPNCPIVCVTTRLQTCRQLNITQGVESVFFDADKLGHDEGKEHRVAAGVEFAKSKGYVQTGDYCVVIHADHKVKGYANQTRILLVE
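qHTS format; LmPK 0.1 nM; substrates PEP 0.5 mM and ADP 0.1 mM. One-hour room-temperature incubation, then coupled luciferase luminescence; 0.5 nM enzyme wells mark activation.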
CHX counter: counter-screen hit for Shiga toxin inhibitors, cycloheximide; cell reporter, cycloheximide protein synthesis inhibition counterscreen; max response, %; 300,000 tested, 12% active; in the data active = max response mostly above about 13%, no sharp cut-off; inactive = mostly below about 14%; note: read at 38.3 µM for the half of the compounds with a filed dose; 0% is about no effect
Shiga inhibitor: Shiga toxin inhibition. Vero cells, Shiga toxin protein synthesis inhibition reporter. inhibition, % at 38.7 µM. 290,000 tested, 9.2% active; in the data active = inhibition mostly above about 28%, no sharp cut-off; inactive = mostly below about 43%; note: 0% is about no effect
* marks the source's active call; other numbers are inactive results. The entries come from a sample that favours hits as a whole. Unless noted, calls come from the whole dose curve; as a rule, active = well fitted curve in the direction sought with a large enough effect; inconclusive = small, poorly fitted or top-dose-only effect, or another doubt; inactive = no such curve, though single readings can be large; an effect the other way counts as inactive or inconclusive.

How did Cc1ccc(C)c(NC(=O)Cn2c(=O)n(CCCS(=O)(=O)C3CCCCC3)c(=O)c3ccccc32)c1 do in these assays?
Sm TGR block: -4%; Tb PYK inh: 3%

Results for COc1ccc(-c2nnc(SCC(=O)NCc3ccco3)n2C)cc1 ?
Sm TGR block: 45µM*; Tb PYK inh: -7%; FBPA Giardia inh: 3%; LmPK inh: 5%; CHX counter: -3; Shiga inhibitor: 39

How did CCS(=O)(=O)c1ncc(Cl)c(C(=O)N2CCN(c3cccc(Cl)c3)CC2)n1 do in these assays?
Sm TGR block: 7.1µM*; Tb PYK inh: -11%

Results for Cc1cc(C)n2nc(SCC(=O)c3cccs3)nc2n1 ?
Tb PYK inh: -2%; FBPA Giardia inh: 3%; LmPK inh: 2%; CHX counter: 14; Shiga inhibitor: 11

What do the screens show for `Cc1ccc(S(=O)(=O)N2CCC(C(=O)Nc3ccc(N4CCOCC4)cc3)CC2)cc1C`?
Sm TGR block: 1%; Tb PYK inh: 1%

What do the screens show for `CC(NC(=O)CN1C(=O)NC2(CCCCCC2)C1=O)c1ccccc1` (stereo not drawn)?
Sm TGR block: -1%; Tb PYK inh: inconclusive

Results for CCCCN(C)C(=O)C1CCN(c2ccc(S(=O)(=O)N3CCOCC3)cc2[N+](=O)[O-])CC1 ?
Sm TGR block: 45µM*; Tb PYK inh: -8%

How did CSc1ccc(CN2CCSCC2)cc1 do in these assays?
Sm TGR block: 2%; Tb PYK inh: 3%; FBPA Giardia inh: inconclusive; LmPK inh: -4%; CHX counter: 1; Shiga inhibitor: -1

What do the screens show for `COc1ccc(NC(=O)Nc2nnc(-c3ccco3)s2)cc1`?
Sm TGR block: 1%; Tb PYK inh: 1%; FBPA Giardia inh: 3%; LmPK inh: 7%; CHX counter: 34*; Shiga inhibitor: 59*

Results for CCOc1ccc(/C=C/C(=O)c2ccccc2)cc1 ?
Sm TGR block: -15%; Tb PYK inh: -6%; FBPA Giardia inh: -2%; LmPK inh: 16µM*; CHX counter: 31*; Shiga inhibitor: 43

What do the screens show for `CCC(NC(=O)Cc1c(C)c2cc3c(cc2oc1=O)OC(C)(C)CC3)C(=O)O` (stereo not drawn)?
Sm TGR block: -15%; Tb PYK inh: -1%; FBPA Giardia inh: 8%; LmPK inh: 4%; CHX counter: 21*; Shiga inhibitor: 23

What do the screens show for `O=C(COC(=O)/C=C/c1ccc(C(F)(F)F)cc1)NCCC1=CCCCC1`?
Sm TGR block: -6%; Tb PYK inh: 3%; FBPA Giardia inh: -3%; LmPK inh: 5%; CHX counter: -2; Shiga inhibitor: 2

How did COc1ccc(CSc2nnc(-c3ccncc3)n2C)cc1F do in these assays?
Sm TGR block: 17%; Tb PYK inh: 1%; FBPA Giardia inh: 6%; LmPK inh: 1%; CHX counter: 17; Shiga inhibitor: 70*

How did CN(C)S(=O)(=O)c1ccc(NC(=O)CSc2nnc(-c3ccco3)o2)cc1 do in these assays?
Tb PYK inh: 1%

Results for COc1ccc(OCC(=O)Sc2ccc(C)cc2)cc1 ?
Sm TGR block: 3.2µM*; Tb PYK inh: -15%; FBPA Giardia inh: 2%; LmPK inh: 4%; CHX counter: 8; Shiga inhibitor: -1

How did CC(C)Cc1nnc(NC(=O)C2CCN(C(=O)c3ccc(F)cc3)CC2)s1 do in these assays?
Sm TGR block: -3%; Tb PYK inh: -11%

How did Cc1sc2c(c1C)c(=O)n(-c1ccc(Cl)cc1)c(=O)n2Cc1c(F)cccc1Cl do in these assays?
Sm TGR block: -1%; Tb PYK inh: 0%

How did CCNS(=O)(=O)c1ccc(CCC(=O)NCCc2ccc(OC)cc2)cc1 do in these assays?
Sm TGR block: 6%; Tb PYK inh: -8%; FBPA Giardia inh: 7%; LmPK inh: -2%; CHX counter: -2; Shiga inhibitor: -1

What do the screens show for `CC(=O)c1ccc(S(=O)(=O)NCCCC(=O)N(C)Cc2ccc3c(c2)OCO3)cc1`?
Sm TGR block: 16µM*; Tb PYK inh: -7%
